Test results from the supplement of paper PMC11732987, “Enantioselective OTUD7B fragment discovery through chemoproteomics screening and high-throughput optimisation” (Communications Chemistry, 2025).

How the values were obtained:
Assay in all cases: log2 ratio of Biotin-Ahx-Ub-VS probe labelling (fragment/DMSO); higher = less target engagement (more negative = stronger competition), active = hit call of the paper (q ≤ 0.05, log2 ratio ≤ -1)
Conditions in all cases: compound concentration: 200 uM; treatment time: 3 h
USP19 = target: T1, USP19 (UniProt O94966)
T1 sequence (whole entry): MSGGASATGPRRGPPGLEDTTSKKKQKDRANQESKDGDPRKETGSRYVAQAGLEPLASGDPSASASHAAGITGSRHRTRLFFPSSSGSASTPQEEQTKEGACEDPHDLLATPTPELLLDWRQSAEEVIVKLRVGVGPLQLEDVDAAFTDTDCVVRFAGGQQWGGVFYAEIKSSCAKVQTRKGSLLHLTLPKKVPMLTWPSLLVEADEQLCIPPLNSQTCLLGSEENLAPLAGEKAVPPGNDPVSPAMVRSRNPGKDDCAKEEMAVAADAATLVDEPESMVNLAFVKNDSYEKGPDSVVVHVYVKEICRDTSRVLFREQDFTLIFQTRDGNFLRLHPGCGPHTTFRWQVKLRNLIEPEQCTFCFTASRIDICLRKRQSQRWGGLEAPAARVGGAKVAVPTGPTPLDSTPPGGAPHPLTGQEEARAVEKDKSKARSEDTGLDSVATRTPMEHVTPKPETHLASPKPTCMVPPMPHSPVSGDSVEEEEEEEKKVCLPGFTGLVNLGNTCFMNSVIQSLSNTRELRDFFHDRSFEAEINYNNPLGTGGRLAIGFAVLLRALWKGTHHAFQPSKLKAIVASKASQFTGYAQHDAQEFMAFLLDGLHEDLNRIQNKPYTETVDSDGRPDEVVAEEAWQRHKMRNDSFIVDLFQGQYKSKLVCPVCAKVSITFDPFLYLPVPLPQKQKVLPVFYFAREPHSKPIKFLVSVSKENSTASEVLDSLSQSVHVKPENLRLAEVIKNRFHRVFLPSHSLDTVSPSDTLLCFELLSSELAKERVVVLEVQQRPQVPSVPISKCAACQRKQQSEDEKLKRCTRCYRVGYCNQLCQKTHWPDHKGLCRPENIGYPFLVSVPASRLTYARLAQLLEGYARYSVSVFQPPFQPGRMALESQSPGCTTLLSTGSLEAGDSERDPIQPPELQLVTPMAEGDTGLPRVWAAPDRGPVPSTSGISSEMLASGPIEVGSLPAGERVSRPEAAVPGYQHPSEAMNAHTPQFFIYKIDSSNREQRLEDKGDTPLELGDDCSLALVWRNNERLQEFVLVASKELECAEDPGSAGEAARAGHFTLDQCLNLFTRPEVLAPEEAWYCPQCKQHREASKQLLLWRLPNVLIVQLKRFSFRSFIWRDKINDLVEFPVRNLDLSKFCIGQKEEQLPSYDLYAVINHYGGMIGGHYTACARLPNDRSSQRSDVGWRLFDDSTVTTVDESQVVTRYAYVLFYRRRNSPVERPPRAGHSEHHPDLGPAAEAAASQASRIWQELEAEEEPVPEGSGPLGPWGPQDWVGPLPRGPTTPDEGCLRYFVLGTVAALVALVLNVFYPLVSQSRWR
Summary of the method: (§1)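 HEK293T lysate in Tris/CHAPS/IGEPAL buffer with protease inhibitors (495 µg per sample) was given fragment at 200 µM or vehicle for 3 h, in triplicate. It then received Biotin-Ahx-Ub-VS at 0.5 µM final for 1 h. Labelled DUBs were NeutrAvidin-enriched, digested with LysC and trypsin, and run by diaPASEF LC-MS/MS. Values are average log2 fragment/vehicle ratios by unpaired t-test on global-median-normalised Spectronaut quantities of proteins with ≥2 unique peptides.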

USP22 = target: T2, USP22 (UniProt Q9UPT9)
T2 sequence (whole entry): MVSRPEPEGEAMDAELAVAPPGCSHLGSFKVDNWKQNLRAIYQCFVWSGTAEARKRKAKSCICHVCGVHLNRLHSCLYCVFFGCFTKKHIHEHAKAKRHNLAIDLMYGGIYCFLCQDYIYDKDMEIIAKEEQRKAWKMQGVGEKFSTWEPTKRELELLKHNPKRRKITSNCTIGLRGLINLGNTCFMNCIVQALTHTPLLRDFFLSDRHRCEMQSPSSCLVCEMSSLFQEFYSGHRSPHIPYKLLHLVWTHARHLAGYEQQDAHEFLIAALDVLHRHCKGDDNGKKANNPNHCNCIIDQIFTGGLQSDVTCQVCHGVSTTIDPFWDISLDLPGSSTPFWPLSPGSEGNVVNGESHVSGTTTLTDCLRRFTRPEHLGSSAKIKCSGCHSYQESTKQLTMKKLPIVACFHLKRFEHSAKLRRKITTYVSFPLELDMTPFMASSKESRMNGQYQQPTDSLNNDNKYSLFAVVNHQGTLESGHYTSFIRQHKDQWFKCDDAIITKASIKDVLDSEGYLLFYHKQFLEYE
Summary of the method: as §1

USP24 = USP24 (UniProt Q9UPU5)
Summary of the method: as §1

USP25 = target: T3, USP25 (UniProt Q9UHP3)
T3 sequence (whole entry): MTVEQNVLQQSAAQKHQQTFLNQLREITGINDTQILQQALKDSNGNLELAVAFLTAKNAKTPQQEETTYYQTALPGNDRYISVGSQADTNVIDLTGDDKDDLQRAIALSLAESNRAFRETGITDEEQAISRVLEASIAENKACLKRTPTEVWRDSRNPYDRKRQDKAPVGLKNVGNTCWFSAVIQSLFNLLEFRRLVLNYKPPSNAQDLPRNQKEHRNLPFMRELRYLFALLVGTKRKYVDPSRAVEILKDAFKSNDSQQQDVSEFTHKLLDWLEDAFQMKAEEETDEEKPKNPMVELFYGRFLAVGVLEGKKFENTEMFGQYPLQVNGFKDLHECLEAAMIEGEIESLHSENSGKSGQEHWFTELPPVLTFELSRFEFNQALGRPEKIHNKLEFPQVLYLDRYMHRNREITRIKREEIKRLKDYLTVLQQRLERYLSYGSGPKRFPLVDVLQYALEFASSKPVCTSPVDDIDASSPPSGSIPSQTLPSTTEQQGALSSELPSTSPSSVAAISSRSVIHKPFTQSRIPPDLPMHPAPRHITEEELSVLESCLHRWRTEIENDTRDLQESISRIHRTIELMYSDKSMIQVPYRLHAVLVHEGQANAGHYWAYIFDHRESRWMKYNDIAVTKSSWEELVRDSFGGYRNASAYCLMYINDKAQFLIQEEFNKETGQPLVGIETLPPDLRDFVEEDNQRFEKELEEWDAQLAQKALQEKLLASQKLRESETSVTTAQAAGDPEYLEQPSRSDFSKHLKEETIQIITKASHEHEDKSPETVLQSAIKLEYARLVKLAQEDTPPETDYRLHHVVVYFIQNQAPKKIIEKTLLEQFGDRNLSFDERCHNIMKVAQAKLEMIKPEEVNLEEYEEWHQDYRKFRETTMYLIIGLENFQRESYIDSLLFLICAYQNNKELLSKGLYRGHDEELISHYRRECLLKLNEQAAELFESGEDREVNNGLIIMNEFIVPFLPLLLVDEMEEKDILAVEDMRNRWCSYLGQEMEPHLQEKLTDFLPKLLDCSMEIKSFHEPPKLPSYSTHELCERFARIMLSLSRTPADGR
Summary of the method: as §1

USP28 = target: T4, USP28 (UniProt Q96RU2)
T4 sequence (whole entry): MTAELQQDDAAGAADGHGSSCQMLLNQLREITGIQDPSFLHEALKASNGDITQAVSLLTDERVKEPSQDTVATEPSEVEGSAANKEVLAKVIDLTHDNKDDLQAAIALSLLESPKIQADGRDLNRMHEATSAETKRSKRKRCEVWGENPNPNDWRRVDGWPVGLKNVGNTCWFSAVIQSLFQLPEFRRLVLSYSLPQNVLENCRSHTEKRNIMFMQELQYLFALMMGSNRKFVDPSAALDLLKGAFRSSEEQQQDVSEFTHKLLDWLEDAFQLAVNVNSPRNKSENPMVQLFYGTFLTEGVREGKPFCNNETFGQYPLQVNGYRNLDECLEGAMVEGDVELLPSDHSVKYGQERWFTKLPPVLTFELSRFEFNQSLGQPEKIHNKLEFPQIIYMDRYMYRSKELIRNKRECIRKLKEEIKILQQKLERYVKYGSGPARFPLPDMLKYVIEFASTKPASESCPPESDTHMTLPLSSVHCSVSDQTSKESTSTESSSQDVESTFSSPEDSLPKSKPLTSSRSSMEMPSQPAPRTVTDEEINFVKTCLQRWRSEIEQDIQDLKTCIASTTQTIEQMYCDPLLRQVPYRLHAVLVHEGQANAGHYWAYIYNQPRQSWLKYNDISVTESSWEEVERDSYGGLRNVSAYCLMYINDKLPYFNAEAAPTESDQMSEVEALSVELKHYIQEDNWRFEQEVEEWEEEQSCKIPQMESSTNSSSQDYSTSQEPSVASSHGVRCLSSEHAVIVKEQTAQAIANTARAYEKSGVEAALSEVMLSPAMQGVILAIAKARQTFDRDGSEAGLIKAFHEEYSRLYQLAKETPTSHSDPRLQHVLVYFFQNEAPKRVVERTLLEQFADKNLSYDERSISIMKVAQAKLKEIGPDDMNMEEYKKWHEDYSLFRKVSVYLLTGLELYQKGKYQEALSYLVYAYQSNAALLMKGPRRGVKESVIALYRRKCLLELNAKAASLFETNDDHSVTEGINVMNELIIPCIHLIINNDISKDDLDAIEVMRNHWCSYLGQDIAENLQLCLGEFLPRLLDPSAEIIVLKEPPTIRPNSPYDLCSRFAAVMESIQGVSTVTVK
Summary of the method: as §1

Measured: log2 ratio of Biotin-Ahx-Ub-VS probe labelling

Chain of USP24 (Q9UPU5 whole entry): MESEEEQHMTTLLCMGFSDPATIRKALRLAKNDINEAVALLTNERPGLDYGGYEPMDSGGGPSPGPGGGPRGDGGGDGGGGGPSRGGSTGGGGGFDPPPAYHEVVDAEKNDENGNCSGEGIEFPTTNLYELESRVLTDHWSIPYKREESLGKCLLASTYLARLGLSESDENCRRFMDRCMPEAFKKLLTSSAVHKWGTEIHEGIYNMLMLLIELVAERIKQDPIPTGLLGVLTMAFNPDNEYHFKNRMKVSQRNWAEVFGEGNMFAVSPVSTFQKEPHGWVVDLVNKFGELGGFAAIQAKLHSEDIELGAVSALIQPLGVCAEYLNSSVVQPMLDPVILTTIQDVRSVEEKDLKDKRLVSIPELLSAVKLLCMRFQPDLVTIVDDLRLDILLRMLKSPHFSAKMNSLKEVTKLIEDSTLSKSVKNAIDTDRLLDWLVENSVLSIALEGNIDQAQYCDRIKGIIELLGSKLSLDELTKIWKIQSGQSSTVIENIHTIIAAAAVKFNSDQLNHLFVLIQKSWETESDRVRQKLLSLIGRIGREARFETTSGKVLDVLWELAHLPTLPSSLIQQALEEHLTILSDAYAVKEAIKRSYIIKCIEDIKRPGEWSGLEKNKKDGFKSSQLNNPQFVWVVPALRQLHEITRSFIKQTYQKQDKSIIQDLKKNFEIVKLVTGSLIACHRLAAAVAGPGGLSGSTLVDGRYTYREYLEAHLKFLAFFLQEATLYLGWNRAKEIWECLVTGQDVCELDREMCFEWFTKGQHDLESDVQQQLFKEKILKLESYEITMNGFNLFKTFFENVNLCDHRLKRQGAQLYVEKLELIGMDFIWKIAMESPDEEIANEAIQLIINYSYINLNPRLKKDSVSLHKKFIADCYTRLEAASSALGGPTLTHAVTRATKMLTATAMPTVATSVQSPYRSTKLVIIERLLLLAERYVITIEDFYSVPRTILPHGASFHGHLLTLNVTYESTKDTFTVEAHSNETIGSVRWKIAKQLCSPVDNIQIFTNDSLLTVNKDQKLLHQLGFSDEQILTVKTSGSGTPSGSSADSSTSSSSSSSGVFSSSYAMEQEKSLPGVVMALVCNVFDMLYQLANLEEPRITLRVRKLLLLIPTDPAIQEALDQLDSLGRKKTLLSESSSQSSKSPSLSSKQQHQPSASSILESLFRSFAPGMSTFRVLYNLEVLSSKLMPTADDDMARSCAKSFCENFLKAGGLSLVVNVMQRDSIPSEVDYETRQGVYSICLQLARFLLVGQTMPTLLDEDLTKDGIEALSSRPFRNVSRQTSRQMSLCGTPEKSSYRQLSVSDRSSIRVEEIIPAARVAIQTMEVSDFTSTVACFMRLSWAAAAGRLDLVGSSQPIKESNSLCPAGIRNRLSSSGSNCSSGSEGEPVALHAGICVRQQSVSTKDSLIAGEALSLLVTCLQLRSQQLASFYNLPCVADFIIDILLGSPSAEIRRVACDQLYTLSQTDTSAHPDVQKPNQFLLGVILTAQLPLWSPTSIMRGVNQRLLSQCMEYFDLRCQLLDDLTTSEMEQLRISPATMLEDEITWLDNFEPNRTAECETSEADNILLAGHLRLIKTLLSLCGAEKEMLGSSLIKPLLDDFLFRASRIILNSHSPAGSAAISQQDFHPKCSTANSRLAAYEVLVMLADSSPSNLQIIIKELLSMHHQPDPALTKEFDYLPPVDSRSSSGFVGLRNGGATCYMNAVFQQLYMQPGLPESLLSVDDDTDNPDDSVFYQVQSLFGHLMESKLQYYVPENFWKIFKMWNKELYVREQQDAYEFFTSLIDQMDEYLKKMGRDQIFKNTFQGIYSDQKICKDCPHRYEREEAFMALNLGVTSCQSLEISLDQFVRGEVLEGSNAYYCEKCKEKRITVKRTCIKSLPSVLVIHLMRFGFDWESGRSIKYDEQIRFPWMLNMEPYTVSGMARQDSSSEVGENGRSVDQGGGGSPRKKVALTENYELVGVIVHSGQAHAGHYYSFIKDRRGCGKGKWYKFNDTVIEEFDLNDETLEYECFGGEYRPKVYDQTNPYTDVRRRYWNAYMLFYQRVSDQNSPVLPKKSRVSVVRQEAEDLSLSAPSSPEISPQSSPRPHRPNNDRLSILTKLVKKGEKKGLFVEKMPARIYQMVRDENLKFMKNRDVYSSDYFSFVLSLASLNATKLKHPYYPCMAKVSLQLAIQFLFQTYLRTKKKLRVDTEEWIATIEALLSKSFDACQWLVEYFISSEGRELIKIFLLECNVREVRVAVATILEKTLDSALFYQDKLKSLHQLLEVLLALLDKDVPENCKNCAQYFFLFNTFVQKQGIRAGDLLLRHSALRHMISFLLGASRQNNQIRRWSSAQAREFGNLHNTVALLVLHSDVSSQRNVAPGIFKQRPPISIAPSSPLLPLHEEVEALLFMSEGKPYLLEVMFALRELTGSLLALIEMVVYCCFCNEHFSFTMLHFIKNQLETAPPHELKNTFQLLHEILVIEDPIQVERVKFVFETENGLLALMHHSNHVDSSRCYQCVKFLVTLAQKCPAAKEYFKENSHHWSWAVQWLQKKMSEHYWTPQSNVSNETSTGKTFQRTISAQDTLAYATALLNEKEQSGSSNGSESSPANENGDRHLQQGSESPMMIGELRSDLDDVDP

CS(=O)(=O)N1CCCN(C(=O)CCl)CC1
inactive: USP19 -0.0881 | USP22 0.0754 | USP24 -0.0413 | USP25 -0.243 | USP28 -0.549
